Rows were chosen to be rich in hits. Some 2.4% of all compounds tested hit in one or more screens of this group.
ULK1 primary – human ULK1 kinase inhibition, primary screen. O75385. AlphaScreen Atg13 phosphorylation by ULK1, luminescence. inhibition, % at 5.96 µM. actives 1.9% (n = 30,000); in the data active = inhibition above about 43%
ASK1 inh – inhibitors of human ASK1 kinase; Q99683; AlphaScreen MKK6 phosphorylation by ASK1, luminescence; inhibition, % at 7.44 µM; actives 0.99% (n = 22,000); AID 1159602; in the data active = inhibition above about 35%
TruHits interf – interferes with AlphaScreen TruHits signal in ASK1 counter-screen; shares compounds with ASK1 inh; AlphaScreen TruHits beads, signal interference counterscreen; IC50, µM; actives 20% (n = 220); AID 1159604;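 active = IC50 of 10 µM or lower in the counterscreen; inactive = IC50 above 10 µM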;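 note: loss of AlphaScreen light from TruHits beads alone with no ASK1 enzyme present; potency of signal reduction so a low IC50 flags an assay artifact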
Hits are given with their value; 0 = inactive; - = not tested or not shown; ! = not active in a repeat.

SMILES	ULK1 primary	ASK1 inh	TruHits interf
O=C(Nc1ccc(-c2ncnc3[nH]ccc23)cc1)C1COc2ccccc2O1 (centres undefined)	0	38.0	0
CC(C)N(CCNC(=O)c1cccc(-c2ccc(C(N)=O)cc2)n1)C(C)C	0	0	-
COc1cc(Nc2nc(-c3c(C)noc3C)nc3c2ncn3Cc2ccc(C(F)(F)F)cc2)cc(OC)c1OC	0	36.8	0
Cc1ccc(-c2ncn(-c3ccc(Nc4ncc(F)c(-c5cc(F)cc(N6CCOCC6)c5)n4)cc3)n2)cn1	0	0	-
NC(=O)c1ccc(-c2nc3ccc(C(=O)NCCOc4ccccc4)cc3s2)cc1	0	0	-
CCCNc1nc(-c2csc3ccccc23)nc2c1ncn2CCN1CCCC1=O	0	0	-
CC(C)n1cnc2c(Nc3ccc(Oc4ccccc4)cc3)nc(Nc3cccnc3)nc21	0	0	-
COc1cc2nc(Nc3ccc(N4CCOCC4)cc3)nc(Nc3cc(OC)c(OC)c(OC)c3)c2cc1OC	0	52.9	7.74
COc1cc2nc(Nc3cc(OC)c(OC)c(OC)c3)nc(Nc3ccc(N4CCOCC4)cc3)c2cc1OC	0	47.6	7.18
CC(C)(O)C(=O)NN(C(=O)c1ccc(F)cc1)c1ccccc1	0	-	-
NC(=O)c1ccccc1Nc1cc(NC(=O)Cc2ccc(F)cc2)ncc1F	0	0	-
CC(C)n1cnc2c(Nc3ccc(N4CCOCC4)cc3)nc(Nc3ccc(N4CCOCC4)cc3)nc21	0	0	-
NC(=O)c1ccc(-c2nccc(NCCCN3CCCC3=O)n2)cc1	0	0	-
CN1CCN(C(=O)c2ccc(-c3cc(NCCc4ccc(O)cc4)nc(N)n3)cc2)CC1	0	0	-
O=C1CCCN1CCCNc1nc(Nc2ccc3ncccc3c2)nc2c1ncn2CCN1CCCC1=O	0	0	-
CN1CCN(c2ccc(-c3cccc(C(=O)NCCc4ccc(O)cc4)n3)cc2)CC1	0	0	-
c1ccc(OCCNc2nc(NCc3ccc4c(c3)OCO4)nc3c2ncn3-c2ccccc2)cc1	0	0	-
COc1cc2nc(Nc3cccc(N(C)C)c3)nc(Nc3ccc(N4CCOCC4)cc3)c2cc1OC	0	55.7	6.42
Cc1ccc(-c2ncn(-c3ccc(Nc4nccc(-c5cncc6ccccc56)n4)cc3)n2)cn1	0	37.7	0
c1ccc(Oc2ccc(Nc3nc(N4CCc5ccccc5C4)nc4c3ncn4-c3ccccc3)cc2)cc1	0	45.8	0
O=C(c1cc(Nc2ccc3[nH]ncc3c2)ccn1)N1CCOCC1	0	0	-
Cc1ccc(-c2ncn(-c3ccc(Nc4ncc5ccc(-c6cnn(C)c6)cc5n4)cc3)n2)cn1	0	0	-
CNC(=O)c1ccccc1Nc1cc(Nc2ccc(N3CCOCC3)cc2OC)ncc1C	0	0	-
O=C(Nc1ccc2cnccc2c1)C(O)c1ccc(Br)cc1 (centres undefined)	0	0	-
FC(F)(F)c1cccc(CNc2nc(Nc3ccc(N4CCOCC4)cc3)nc3nc[nH]c23)c1	0	45.5!	0
SMILES	ULK1 primary	ASK1 inh	TruHits interf
O=C(Cc1ccc2c(c1)OCO2)Nc1cc(Nc2ccccc2-c2nn[nH]n2)c(C(F)(F)F)cn1	0	0	-
Cc1cc(O)cc2c1C(=O)/C(=C/c1cccnc1)O2	0	-	-
COc1cc2nc(Nc3cccc(N(C)C)c3)nc(Nc3ccc4c(c3)OCO4)c2cc1OC	0	61.0	3.64
CCn1cc(C(=O)O)c(=O)c2cc(F)c(N3CCNCC3)nc21	0	-	-
CC(C)n1cnc2c(Nc3ccc(N4CCOCC4)cc3)nc(Nc3nccc4ccccc34)nc21	0	0	-
O=C(NCc1cccnc1)c1cccc(N2CCOCC2)c1	0	0	-
CN(C)Cc1cnc(Nc2ccc(N3CCOCC3)cc2)cc1Nc1ccccc1C#N	0	0	-
FC(F)(F)c1ccc(Cn2cnc3c(NCc4cccnc4)nc(N4CCC(N5CCOCC5)CC4)nc32)cc1	0	0	-
Cn1nccc1Nc1ncc(C(=O)Nc2ccc(N3CCOCC3)cc2)s1	0	0	-
O=C(NCCOc1ccccc1)c1cccc(-c2ccc(N3CCOCC3)nc2)c1	0	0	-
COc1cc2nc(Nc3ccc(N4CCOCC4)cc3)nc(NCCc3ccc(O)cc3)c2cc1OC	0	0	-
CCNc1nc(Nc2cc(OC)c(OC)c(OC)c2)c2ncn(C(C)C)c2n1	0	0	-
CC[C@@H]([C@H](C)O)n1ncn(-c2ccc(N3CCN(c4ccc(OCC5CO[C@@](Cn6cncn6)(c6ccc(F)cc6F)C5)cc4)CC3)cc2)c1=O (some centres undefined)	0	-	-
Oc1ccc(CCNc2nc(Nc3ccc4ncccc4c3)nc3c2ncn3C2CCCCC2)cc1	0	0	-
COc1cc(Nc2nc(Nc3ccc(N4CCOCC4)cc3)c3[nH]cnc3n2)cc(OC)c1OC	0	0	-
CSc1nc(N2CCCC2)c2cnn(CCN)c2n1	0	-	-
NC(=O)c1ccc(-c2nc(NCc3cccc(C(F)(F)F)c3)c3ncn(-c4ccccc4)c3n2)cc1	0	38.7	0
Cc1ccc(-c2ncn(-c3ccc(Nc4nccc(-c5cncc(N6CCOCC6)c5)n4)cc3)n2)cn1	0	41.5	0
CC(C)n1c(-c2ccc(C(=O)N3CCN(C)CC3)cc2)nc2c(NCCN3CCOCC3)ncnc21	0	0	-
O=[N+]([O-])c1cnn(Cc2ccccc2Cl)c1	0	-	-
N#C/C(=C/c1ccc(N2CCCCC2)c([N+](=O)[O-])c1)C(N)=O	0	-	-
Oc1ccc(CCNc2nc(-c3ccc(N4CCOCC4)nc3)nc3c2ncn3C2CCCCC2)cc1	0	0	-
c1ccc(-n2cnc3c(NC4CC4)nc(-c4csc5ccccc45)nc32)cc1	0	0	-
OC1CCN(c2ccc(Nc3nccc(-c4cc(F)cc(N5CCN(C6CC6)CC5)c4)n3)cc2)CC1	54.7	40.6	0
COc1ccc(CCNc2nc(Nc3ccc(N4CCOCC4)cc3)nc3cc(OC)c(OC)cc23)cc1	0	52.8	6.78
SMILES	ULK1 primary	ASK1 inh	TruHits interf
CC(C)n1c(-c2csc3ccccc23)nc2c(NCCO)ncnc21	0	0	-
CC(C)n1c(-c2ccc(C(N)=O)cc2)nc2c(Nc3ccc(Oc4ccccc4)cc3)ncnc21	0	37.0	0
c1nc(Nc2ccc(N3CCOCC3)cc2)c2[nH]c(N3CCN(Cc4ccc5c(c4)OCO5)CC3)nc2n1	0	42.9	0
COc1cc2nc(Nc3ccc(N4CCOCC4)cc3)nc(NC3CC3)c2cc1OC	0	42.6	0
c1cn(-c2ccc(Nc3nc4ncnc(Nc5ccc6c(c5)OCO6)c4[nH]3)cc2)cn1	0	39.2	0
Oc1ccc(CCNc2ncnc3nc(N4CCN(Cc5ccc6c(c5)OCO6)CC4)[nH]c23)cc1	0	41.2	0
CC(C)n1c(N2CCc3ccccc3C2)nc2c(Nc3ccc(N4CCOCC4)cc3)ncnc21	0	0	-
CC(C)n1cnc2c(NCc3cccc(C(F)(F)F)c3)nc(Nc3ccccc3)nc21	0	0	-
Cc1ncn(-c2ccc(Nc3ncc4cccc(-c5ccccc5F)c4n3)cc2)n1	0	0	-
CCOc1ccc(C)cc1S(=O)(=O)Nc1ccc2c(c1)CC(=O)N2CC	0	-	-
Cc1cccc(CC(=O)Nc2cnn(-c3ccccc3C(=O)Nc3cccc(C(N)=O)c3)c2)c1	0	0	-
O=C(NCc1nc2ccccc2[nH]1)c1cc(Cl)nc2ccccc12	0	0	-
CC(C)n1cnc2c(NCc3cccc(C(F)(F)F)c3)nc(Nc3ccc(N4CCOCC4)cc3)nc21	0	54.6!	6.4
O=C(NCCCN1CCCC1=O)c1ccnc(Nc2ccncc2)c1	0	0	-

Screening results: PubChem, The Scripps Research Institute Molecular Screening Center
